{"source": "PubChem BioAssay AID2073", "about": "(Sanford-Burnham Center for Chemical Genomics, 2009)", "molecular_target": "Voltage-dependent N-type calcium channel subunit alpha-1B (Homo sapiens) (UniProt Q00975)", "sequence (Q00975 whole entry, looked up)": "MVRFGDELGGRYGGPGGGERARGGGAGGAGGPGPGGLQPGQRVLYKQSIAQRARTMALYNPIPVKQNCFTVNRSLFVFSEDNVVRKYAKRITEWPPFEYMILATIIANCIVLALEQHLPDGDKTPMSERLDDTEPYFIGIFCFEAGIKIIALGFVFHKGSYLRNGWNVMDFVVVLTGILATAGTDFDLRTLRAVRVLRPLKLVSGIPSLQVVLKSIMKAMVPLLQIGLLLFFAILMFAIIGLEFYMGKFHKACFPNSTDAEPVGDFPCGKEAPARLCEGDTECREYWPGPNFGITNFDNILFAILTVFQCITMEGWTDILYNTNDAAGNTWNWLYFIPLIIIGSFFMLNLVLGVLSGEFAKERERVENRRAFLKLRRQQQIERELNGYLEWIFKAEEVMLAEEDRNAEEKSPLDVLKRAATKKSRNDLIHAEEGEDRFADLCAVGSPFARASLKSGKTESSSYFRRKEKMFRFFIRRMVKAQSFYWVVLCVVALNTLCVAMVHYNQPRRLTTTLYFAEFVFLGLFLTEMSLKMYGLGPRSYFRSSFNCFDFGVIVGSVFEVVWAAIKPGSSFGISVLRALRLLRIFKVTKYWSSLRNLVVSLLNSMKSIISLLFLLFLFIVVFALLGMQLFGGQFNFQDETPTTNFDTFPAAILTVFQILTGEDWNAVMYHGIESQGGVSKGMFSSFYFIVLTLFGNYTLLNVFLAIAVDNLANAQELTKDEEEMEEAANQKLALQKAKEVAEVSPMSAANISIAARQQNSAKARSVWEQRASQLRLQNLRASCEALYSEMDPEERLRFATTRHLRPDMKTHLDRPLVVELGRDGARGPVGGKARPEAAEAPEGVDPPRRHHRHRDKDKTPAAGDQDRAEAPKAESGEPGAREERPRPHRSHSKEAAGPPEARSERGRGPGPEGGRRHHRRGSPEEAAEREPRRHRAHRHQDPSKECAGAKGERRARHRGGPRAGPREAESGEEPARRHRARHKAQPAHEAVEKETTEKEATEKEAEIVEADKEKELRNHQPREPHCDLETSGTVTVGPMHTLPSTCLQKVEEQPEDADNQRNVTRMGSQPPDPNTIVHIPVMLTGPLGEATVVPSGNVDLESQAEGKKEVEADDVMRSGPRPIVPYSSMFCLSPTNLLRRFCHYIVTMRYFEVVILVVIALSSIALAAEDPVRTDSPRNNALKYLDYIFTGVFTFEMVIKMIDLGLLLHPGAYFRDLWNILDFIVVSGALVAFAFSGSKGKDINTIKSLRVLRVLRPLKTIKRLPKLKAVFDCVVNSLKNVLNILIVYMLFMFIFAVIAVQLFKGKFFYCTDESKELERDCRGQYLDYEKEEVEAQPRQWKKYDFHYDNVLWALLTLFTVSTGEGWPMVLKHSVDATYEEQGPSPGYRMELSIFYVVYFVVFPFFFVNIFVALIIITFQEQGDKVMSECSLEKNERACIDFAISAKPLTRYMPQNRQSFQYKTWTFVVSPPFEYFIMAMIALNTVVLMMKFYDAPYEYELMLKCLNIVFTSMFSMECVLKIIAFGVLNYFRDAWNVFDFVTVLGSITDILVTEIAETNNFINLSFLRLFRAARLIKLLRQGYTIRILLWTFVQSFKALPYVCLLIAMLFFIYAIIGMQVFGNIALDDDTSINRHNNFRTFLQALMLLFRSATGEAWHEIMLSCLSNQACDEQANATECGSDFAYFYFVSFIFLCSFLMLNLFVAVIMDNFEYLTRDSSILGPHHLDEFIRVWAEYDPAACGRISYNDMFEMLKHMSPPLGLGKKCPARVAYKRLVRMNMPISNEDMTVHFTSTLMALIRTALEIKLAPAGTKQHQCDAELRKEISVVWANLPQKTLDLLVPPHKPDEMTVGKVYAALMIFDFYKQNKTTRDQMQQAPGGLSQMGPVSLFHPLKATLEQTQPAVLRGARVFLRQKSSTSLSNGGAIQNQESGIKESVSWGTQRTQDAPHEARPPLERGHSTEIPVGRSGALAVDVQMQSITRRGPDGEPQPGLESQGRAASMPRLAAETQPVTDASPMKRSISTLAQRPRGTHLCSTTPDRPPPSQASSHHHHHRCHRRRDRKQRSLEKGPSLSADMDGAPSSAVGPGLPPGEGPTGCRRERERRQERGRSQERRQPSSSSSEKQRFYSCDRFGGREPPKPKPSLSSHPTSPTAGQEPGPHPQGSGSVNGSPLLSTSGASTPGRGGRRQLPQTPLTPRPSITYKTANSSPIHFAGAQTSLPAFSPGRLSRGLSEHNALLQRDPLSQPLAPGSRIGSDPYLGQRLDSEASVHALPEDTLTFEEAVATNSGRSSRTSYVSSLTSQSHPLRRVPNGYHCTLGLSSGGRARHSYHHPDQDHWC", "experiment": "disruptors of CaV2.2 binding to Mint1 – biochemical, HTRF (AID 2073)", "conditions": "HTRF protein-protein interaction, Mint1-CaV2.2, at 20 µM, stronger effect = higher value", "note": "About 570 (0.2%) of roughly 290,000 compounds were called active. About 1% were inconclusive and are not listed. Cut-off read from the data, not from the text of the source: active = inhibition mostly above about 51% (no sharp cut-off); inconclusive = no clear call, values can overlap the other calls; inactive = mostly below about 53%. For the sample, actives were picked, then their nearest neighbours and some compounds at random."}
{"smiles": "CC1CCN(C(=O)CCc2ccc(S(=O)(=O)NC(C)C)cc2)CC1", "values": [{"measurement": "inhibition", "result": "28.5% (inactive)"}]}
{"smiles": "O=C(/C=C/c1ccco1)Nc1nc(-c2ccccc2)cs1", "values": [{"measurement": "inhibition", "result": "26.4% (inactive)"}]}
{"smiles": "CN(CCOc1ccc(Cl)cc1)Cc1cccc(S(=O)(=O)N(C)C)c1", "values": [{"measurement": "inhibition", "result": "-2.1% (inactive)"}]}
{"smiles": "O=C1OC(c2ccc(F)cc2)=C/C1=C\\c1ccc([N+](=O)[O-])o1", "values": [{"measurement": "inhibition", "result": "73% (active)"}]}
{"smiles": "COc1cccc(C(=O)NC2CC3CCCC(C2)N3CC(=O)Nc2ccc(N(C)C)cc2)c1", "note": "(configuration not stated)", "values": [{"measurement": "inhibition", "result": "-12.2% (inactive)"}]}
{"smiles": "CN(CCN1CCc2ccccc2C1)Cc1nc(-c2ccc3c(c2)OCO3)no1", "values": [{"measurement": "inhibition", "result": "2.5% (inactive)"}]}
{"smiles": "CN1CCN(C(=O)CN(c2cc(C(F)(F)F)ccc2Cl)S(C)(=O)=O)CC1", "values": [{"measurement": "inhibition", "result": "-10.8% (inactive)"}]}
{"smiles": "Cc1cc(C)c2c(=O)n(CC(=O)Nc3ccc(Cl)cc3)sc2n1", "values": [{"measurement": "inhibition", "result": "23.2% (inactive)"}]}
{"smiles": "Cc1ccc(C(=O)NCCCN2CCOCC2)cc1Cl", "values": [{"measurement": "inhibition", "result": "4.3% (inactive)"}]}
{"smiles": "COc1ccc(/C=C(/CC(=O)Nc2ccccc2)c2nc3ccccc3s2)cc1", "values": [{"measurement": "inhibition", "result": "13% (inactive)"}]}
{"smiles": "COc1ccc2c(Cl)c(C(=O)NN)sc2c1", "values": [{"measurement": "inhibition", "result": "8.1% (inactive)"}]}
{"smiles": "Cc1cc(Br)ccc1OCCN1CCCC1", "values": [{"measurement": "inhibition", "result": "1.2% (inactive)"}]}
{"smiles": "Cc1ccc(-c2nc3ccccc3o2)cc1NC(=O)c1ccc2c(c1)OCO2", "values": [{"measurement": "inhibition", "result": "-1.5% (inactive)"}]}
{"smiles": "O=C1N/C(=C/c2ccc(N3CCOCC3)o2)C(=O)N1c1cccc(Cl)c1", "values": [{"measurement": "inhibition", "result": "58.7% (active)"}]}
{"smiles": "Cc1ccc(S(=O)(=O)N2CCN(CCNC(=O)C(=O)NCc3ccccc3)CC2)cc1", "values": [{"measurement": "inhibition", "result": "-2.1% (inactive)"}]}
{"smiles": "Fc1ccccc1Nc1nc2c(s1)CCc1ccccc1-2", "values": [{"measurement": "inhibition", "result": "94.8% (active)"}]}
{"smiles": "COc1cc(CNCCO)cc(Br)c1OCc1cccs1", "values": [{"measurement": "inhibition", "result": "-3.4% (inactive)"}]}
{"smiles": "N#CC1=C2SCN(Cc3ccco3)CN2C(=O)CC1c1ccccc1F", "note": "(configuration not stated)", "values": [{"measurement": "inhibition", "result": "84.1% (inactive)"}, {"measurement": "inhibition", "setting": "measured here: average of repeat tests", "result": 33.2, "unit": "%"}]}
{"smiles": "CCc1ccc(NC(=O)Cn2nnc(C(=O)NCc3cccs3)c2N)cc1", "values": [{"measurement": "inhibition", "result": "26.5% (inactive)"}]}
{"smiles": "O=c1[nH]c2ccccc2c2nc3ccccn3c12", "values": [{"measurement": "inhibition", "result": "23.2% (inactive)"}]}
{"smiles": "Fc1ccc(Nc2nc3ccccc3s2)cc1", "values": [{"measurement": "inhibition", "result": "3.5% (inactive)"}]}
{"smiles": "Cc1ccc(-n2nnnc2SCC(=O)Nc2sccc2C#N)cc1", "values": [{"measurement": "inhibition", "result": "0% (inactive)"}]}
{"smiles": "COc1cccc(/C=C(/CC(=O)Nc2ccc(N3CCOCC3)cc2)c2nc3ccccc3s2)c1", "values": [{"measurement": "inhibition", "result": "59.9% (active)"}]}
{"smiles": "Cc1cccc(COCC(Cc2ccccc2)N2CCN(C(=O)c3cccc(Cl)c3)CCC2=O)c1", "note": "(configuration not stated)", "values": [{"measurement": "inhibition", "result": "1.7% (inactive)"}]}
{"smiles": "COc1ccccc1CNC(=O)/C=C/c1ccc(Br)o1", "values": [{"measurement": "inhibition", "result": "79.5% (active)"}]}
{"smiles": "O=C(Nc1ccc(Cl)cc1)Nc1nnc(-c2ccncc2)s1", "values": [{"measurement": "inhibition", "result": "14.4% (inactive)"}]}
{"smiles": "N/C(Cc1ccc(Cl)c(Cl)c1)=N\\OC(=O)c1ccc(Br)o1", "values": [{"measurement": "inhibition", "result": "5.1% (inactive)"}]}
{"smiles": "Cn1cnnc1SCC(=O)Nc1sccc1C#N", "values": [{"measurement": "inhibition", "result": "2.2% (inactive)"}]}
{"smiles": "O=C(NCCO)c1cccc(Nc2nc(-c3ccccc3)c3cc(Cl)ccc3n2)c1", "values": [{"measurement": "inhibition", "result": "11.1% (inactive)"}]}
{"smiles": "Clc1ccc(-n2nnnc2SCc2cn3ccccc3n2)cc1", "values": [{"measurement": "inhibition", "result": "-7.5% (inactive)"}]}
{"smiles": "COc1ccc(C(=O)Nc2ccc(Cl)cc2C(=O)NCCO)cc1", "values": [{"measurement": "inhibition", "result": "-1.8% (inactive)"}]}
{"smiles": "NNC(=O)c1cc(O)c(O)c(O)c1", "values": [{"measurement": "inhibition", "result": "63.1% (active)"}]}
{"smiles": "O=C(O)C1CCC(N2C(=O)C3CCCCC3C2=O)CC1", "note": "(configuration not stated)", "values": [{"measurement": "inhibition", "result": "-2.9% (inactive)"}]}
{"smiles": "COc1ccccc1-c1nnc(SCC(=O)NCc2cccs2)n1N", "values": [{"measurement": "inhibition", "result": "-0.4% (inactive)"}]}
{"smiles": "CC(C)CNC(=O)c1ccccc1Oc1ccccc1", "values": [{"measurement": "inhibition", "result": "3.1% (inactive)"}]}
{"smiles": "CC(C)(C)OC(=O)N/N=C/c1cc(N=Nc2ccccc2)ccc1O", "values": [{"measurement": "inhibition", "result": "3.5% (inactive)"}]}
{"smiles": "O=C(O)c1cc(C(=O)O)cc(-c2ccc(/C=c3/sc4nc5ccccc5n4c3=O)o2)c1", "values": [{"measurement": "inhibition", "result": "67% (active)"}]}
{"smiles": "COc1ccc(CNC(=O)COc2cc(=O)n(C)c3ccccc23)cc1", "values": [{"measurement": "inhibition", "result": "13.2% (inactive)"}]}
{"smiles": "Cc1cc(-c2ccc(S(=O)(=O)N(C)Cc3ccccc3)cc2)on1", "values": [{"measurement": "inhibition", "result": "9% (inactive)"}]}
{"smiles": "COc1ccc(N2CCN(CCNC(=O)Nc3cccc(C)c3C)CC2)cc1", "values": [{"measurement": "inhibition", "result": "0.6% (inactive)"}]}
{"smiles": "CCOc1ccc(CCNC(=O)CSc2nnnn2C)cc1OCC", "values": [{"measurement": "inhibition", "result": "0% (inactive)"}]}
{"smiles": "N#CCCN1CCCN(CCC#N)CCN(CCC#N)CCCN(CCC#N)CC1", "values": [{"measurement": "inhibition", "result": "-13.6% (inactive)"}]}
{"smiles": "CC(=O)c1ccc2noc(-c3cccc(F)c3)c2c1", "values": [{"measurement": "inhibition", "result": "-6.7% (inactive)"}]}
{"smiles": "Cc1ccc(NC(=O)c2ccccc2)cc1", "values": [{"measurement": "inhibition", "result": "-4.2% (inactive)"}]}
{"smiles": "N=C1S/C(=C\\c2ccco2)C(=O)N1c1ccc2c(c1)OCO2", "values": [{"measurement": "inhibition", "result": "56% (active)"}]}
{"smiles": "COc1ccc2c(n1)Sc1nc3ccccc3nc1N2", "values": [{"measurement": "inhibition", "result": "78.9% (active)"}]}
